Values joined by “and” are separate entries in the source; they are usually repeats but may differ in a detail not shown here. Equal values may be shown once. Inconclusive results are not listed. Some compounds were tested as several samples or in several runs, with calls that do not always agree. Active and inactive are the calls of the source. Unless noted, the call rests on the fitted dose curve; in most records, active means well fitted curve in the direction sought with a large enough effect in the repeat runs; inconclusive means weak or mixed curves; inactive means no such curve, though single readings can be large; an effect the other way counts as inactive or inconclusive.
Key:
[1] = A CellTox Green Cytotoxicity Assay to monitor cytotoxicity in HepG2 cells - 8 hour (AID 1224890); further: nearly all actives have a fitted effect of over 45% in size; further: potency means the concentration at half of the fitted maximal effect
Procedure, shortened: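 HepG2 cells were seeded together with the CellTox Green dye at 600 cells/well, left 5 h at 37 C/5% CO2, then given compounds in DMSO. Fluorescence from dye bound to dead-cell DNA was read repeatedly over 40 h of treatment at 37 C.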

[2] = qHTS assay to identify small molecule antagonists of the estrogen receptor alpha (ER-alpha) signaling pathway using the BG1 cell line in the presence of 0.1 nM 17-beta-estradiol - cell viability counter screen (AID 1259241); further: nearly all actives have a fitted effect of over 40% in size
Procedure, shortened: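 Viability in VM7Luc4E2 cells after 22 hr compound exposure under 0.1 nM 17beta-estradiol stimulation, by CellTiter-Fluor.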

[3] = qHTS assay to identify small molecule phospholipidosis (PLD) inducers (AID 1259344; active means well fitted curve in the direction sought with a large enough effect; an effect the other way counts as inactive or inconclusive)
Procedure, shortened: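 HepG2 cells, 900/well, treated with compound plus LipidTOX Red for 24 h at 37 C; amiodarone positive and DMSO negative controls. Fixed with paraformaldehyde/Hoechst, then high-content imaging scored LipidTOX pit count and integrated intensity per well and per cell.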

[4] = qHTS assay to identify small molecule HDAC inhibitors (AID 1259364); further: top concentration of the series differs between compounds; nearly all actives have a fitted effect of over 45% in size
Procedure, shortened: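 Wild-type HCT-116 cells were plated overnight, exposed to compounds for 2 h at 37 °C, then given HDAC-Glo class I/II luminogenic reagent for 30 min at room temperature before luminescence was read.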

[5] = qHTS assay to identify small molecule HDAC inhibitors - cell viability counter screen (AID 1259365); further: series mostly up to about 92 µM; nearly all actives have a fitted effect of over 50% in size
Procedure, shortened: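 Cytotoxicity was gauged in wild-type HCT-116 cells after a brief 2hr treatment with DMSO-dissolved compounds at 37C and 5% CO2, using CellTiter-Glo luminescence developed for 30min at room temperature.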

[6] = qHTS assay to identify small molecule agonists of the sonic hedgehog signaling (Shh) pathway - cell viability counter screen (AID 1259366); further: nearly all actives have a fitted effect of over 50% in size
Procedure, shortened: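 Stable Gli1-Luc NIH/3T3 clone, 2,000 cells/well. Compound exposure 24hr at 37C. Read-out: CellTiter-Fluor fluorescence.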

[7] = qHTS assay to identify small molecule antagonists of the sonic hedgehog signaling (Shh) pathway - cell viability counter screen (AID 1259367); further: nearly all actives have a fitted effect of over 55% in size
Procedure, shortened: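 NIH/3T3-derived Gli1-Luc reporter cells, 2,000/well, plated 4 hr before compound addition, then stimulated with conditioned medium for 24 hr at 37C. Viability measured in the same wells by CellTiter-Fluor fluorescence, reagent added at 23 hr for 1 hr.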

[8] = qHTS assay to identify small molecule agonists of the sonic hedgehog signaling (Shh) pathway (AID 1259368; calls by dose curve; further: series mostly up to about 92 µM; nearly all actives have a fitted effect of over 15% in size)
Procedure, shortened: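 NIH/3T3-derived 3T3Gli1-Luc cells carrying a stably integrated Gli1 response element–firefly luciferase reporter were plated, left 4 hr at 37 C, then given compounds in DMSO for 24 hr. Luminescence was read 30 min after adding luciferase reagent.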

[9] = qHTS assay to identify small molecule antagonists of the sonic hedgehog signaling (Shh) pathway (AID 1259369; calls by dose curve; further: nearly all actives have a fitted effect of over 45% in size; further: potency means the concentration at half of the fitted maximal effect)
Procedure, shortened: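 NIH/3T3-derived 3T3Gli1-Luc cells with stably integrated Gli1-Luc reporter were preincubated 4hr at 37 C, then given compounds in DMSO plus Shh conditioned medium and incubated 24hr. Firefly luciferase luminescence read after 30min reagent at room temperature.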

[10] = target: Estrogen receptor beta (Homo sapiens) (UniProt Q92731); experiment: qHTS assay to identify small molecule agonists of the estrogen receptor beta (ER-beta) signaling pathway (AID 1259377; active means well fitted activation curve with a large enough effect in the signal ratio in the repeat runs, not every such curve was filed as active; the % refers to the signal ratio)
Procedure, shortened: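 Measured by fluorescence intensity from a B/G FRET beta-lactamase substrate (2 h, room temperature) in ER-beta-UAS-bla HEK293T cells treated with DMSO-dissolved compounds for 16 hr at 37C and 5% CO2.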

[11] = target: Estrogen receptor beta (Homo sapiens) (UniProt Q92731); experiment: qHTS assay to identify small molecule antagonists of the estrogen receptor beta (ER-beta) signaling pathway (AID 1259378; active means well fitted inhibition curve with a large enough effect in the signal ratio in the repeat runs, not every such curve was filed as active; the % refers to the signal ratio)
Procedure, shortened: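 ER-beta-UAS-bla HEK293T cells in 2% charcoal-stripped FBS medium treated with compound plus 1nM final 17-beta-estradiol for 16 hr at 37C. Beta-lactamase reporter read by FRET substrate fluorescence after 2 hours at room temperature.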

[12] = qHTS assay to identify small molecule agonists of the androgen receptor (AR) signaling pathway in the presence of an antagonist - cell viability counter screen (AID 1259379); further: series mostly up to about 92 µM; nearly all actives have a fitted effect of over 25% in size
Procedure, shortened: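 MDA-kb2 human breast carcinoma cells (stable MMTV-luciferase, AR/GR responsive) were seeded 3,000 cells/well, pre-incubated 5 hr at 37C without CO2, then given 3.0uM nilutamide and compounds at 15 concentrations for 16 hr. Viability was read by CellTiter-Fluor fluorescence.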

[13] = qHTS assay to identify small molecule agonists of the estrogen receptor beta (ER-beta) signaling pathway - cell viability counter screen (AID 1259380); further: nearly all actives have a fitted effect of over 30% in size; further: potency means the concentration at half of the fitted maximal effect
Procedure, shortened: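 ER-beta-UAS-bla HEK293T cells in medium with 2% charcoal-stripped FBS were preincubated 6 hr at 37C, dosed with compound in DMSO for 16 hr, then after the bla read, CellTiter-Glo was added for 30 min at room temperature; luminescence recorded.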

[14] = qHTS assay to identify small molecule agonists or antagonists of the thyroid stimulating hormone receptor (TSHR) signaling pathway - wild type cell line counter screen (AID 1259384; calls by dose curve)
Procedure, shortened: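 Wild-type Hek293 cells, 800/well, 18 h at 37C, then compound with Ro20-1724 for 30 min RT. cAMP by HTRF (cAMP-d2/anti-cAMP cryptate), 1 h RT, fluorescence read. 15 concentrations, triplicates.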

[15] = target: Estrogen receptor (Homo sapiens) (UniProt P03372); experiment: qHTS assay to identify small molecule antagonists of the estrogen receptor alpha (ER-alpha) signaling pathway using the BG1 cell line in the presence of 0.1 nM 17-beta-estradiol (AID 1259244); further: nearly all actives have a fitted effect of over 50% in size
Procedure, shortened: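 VM7Luc4E2 cells (endogenous full-length ER-alpha, stable 4xERE-luciferase) were grown 5 days in phenol red-free medium with charcoal-stripped FBS, then exposed 22 h at 37C to compounds plus 0.1 nM (final) 17beta-estradiol; ONE-Glo luminescence read-out.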

[16] = target: Estrogen receptor (Homo sapiens) (UniProt P03372); experiment: qHTS assay to identify small molecule agonists of the estrogen receptor alpha (ER-alpha) signaling pathway in the presence of an antagonist (AID 1259383; calls by dose curve; further: top concentration of the series differs between compounds; nearly all actives have a fitted effect of over 15% in size)
Procedure, shortened: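 VM7Luc4E2 cells (endogenous full-length ER-alpha, 4×ERE-luciferase) were precultured 5 days in phenol red-free medium with 10% charcoal-stripped FBS, given 10.0nM ICI-182,780 (final), then treated with compounds at 15 concentrations for 22hr at 37C; luminescence read with ONE-Glo.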

[17] = qHTS assay to identify small molecule antagonists of the estrogen receptor beta (ER-beta) signaling pathway - cell viability counter screen (AID 1259382); further: series mostly up to about 92 µM; nearly all actives have a fitted effect of over 55% in size
Procedure, shortened: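 ER-beta-UAS-bla HEK293T cells (2,000/well, 2% charcoal-stripped FBS) were pre-incubated 6 hr at 37C, then given compound plus 1nM final 17-beta-estradiol for 16 hr. Viability was read in the same wells by CellTiter-Glo luminescence after 30 min at room temperature.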

[18] = target: Androgen receptor (Homo sapiens) (UniProt P10275); experiment: qHTS assay to identify small molecule antagonists of the androgen receptor (AR) signaling pathway using the MDA cell line in the presence of 0.5 nM R1881 (AID 1259243); further: nearly all actives have a fitted effect of over 50% in size
Procedure, shortened: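 MDA-kb2 human breast carcinoma cells carrying an MMTV-luciferase reporter (AR- and GR-responsive) were plated, rested 5 hr at 37C, dosed with compounds, then stimulated with 0.5 nM R1881 (final) for 16 hr; luminescence was read after ONE-Glo.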

[19] = target: Androgen receptor (Homo sapiens) (UniProt P10275); experiment: qHTS assay to identify small molecule agonists of the androgen receptor (AR) signaling pathway in the presence of an antagonist (AID 1259381; calls by dose curve; further: nearly all actives have a fitted effect of over 15% in size)
Procedure, shortened: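 MDA-kb2 human breast carcinoma cells carrying an MMTV-luciferase reporter (AR- and GR-responsive) were treated with compounds at 15 concentrations plus 3.0uM final nilutamide for 16hr at 37C without CO2; luminescence was read after ONE-Glo addition.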

Measured: Potency

Sequence of Estrogen receptor beta (Homo sapiens) (Q92731 whole entry, looked up): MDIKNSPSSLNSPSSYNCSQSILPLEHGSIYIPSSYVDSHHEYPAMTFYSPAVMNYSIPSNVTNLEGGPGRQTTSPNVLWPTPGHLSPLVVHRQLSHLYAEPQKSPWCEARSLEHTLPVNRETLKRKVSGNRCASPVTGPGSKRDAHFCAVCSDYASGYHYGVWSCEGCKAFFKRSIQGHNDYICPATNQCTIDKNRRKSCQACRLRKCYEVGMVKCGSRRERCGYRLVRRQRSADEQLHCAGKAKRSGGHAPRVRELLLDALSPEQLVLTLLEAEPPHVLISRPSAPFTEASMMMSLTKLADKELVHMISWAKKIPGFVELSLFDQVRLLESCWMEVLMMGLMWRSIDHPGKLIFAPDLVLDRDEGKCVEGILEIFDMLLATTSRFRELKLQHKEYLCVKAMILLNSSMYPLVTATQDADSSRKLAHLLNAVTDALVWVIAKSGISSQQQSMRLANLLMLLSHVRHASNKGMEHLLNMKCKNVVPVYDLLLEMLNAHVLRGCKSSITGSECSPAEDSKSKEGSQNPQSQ
Sequence of Androgen receptor (Homo sapiens) (P10275 whole entry, looked up): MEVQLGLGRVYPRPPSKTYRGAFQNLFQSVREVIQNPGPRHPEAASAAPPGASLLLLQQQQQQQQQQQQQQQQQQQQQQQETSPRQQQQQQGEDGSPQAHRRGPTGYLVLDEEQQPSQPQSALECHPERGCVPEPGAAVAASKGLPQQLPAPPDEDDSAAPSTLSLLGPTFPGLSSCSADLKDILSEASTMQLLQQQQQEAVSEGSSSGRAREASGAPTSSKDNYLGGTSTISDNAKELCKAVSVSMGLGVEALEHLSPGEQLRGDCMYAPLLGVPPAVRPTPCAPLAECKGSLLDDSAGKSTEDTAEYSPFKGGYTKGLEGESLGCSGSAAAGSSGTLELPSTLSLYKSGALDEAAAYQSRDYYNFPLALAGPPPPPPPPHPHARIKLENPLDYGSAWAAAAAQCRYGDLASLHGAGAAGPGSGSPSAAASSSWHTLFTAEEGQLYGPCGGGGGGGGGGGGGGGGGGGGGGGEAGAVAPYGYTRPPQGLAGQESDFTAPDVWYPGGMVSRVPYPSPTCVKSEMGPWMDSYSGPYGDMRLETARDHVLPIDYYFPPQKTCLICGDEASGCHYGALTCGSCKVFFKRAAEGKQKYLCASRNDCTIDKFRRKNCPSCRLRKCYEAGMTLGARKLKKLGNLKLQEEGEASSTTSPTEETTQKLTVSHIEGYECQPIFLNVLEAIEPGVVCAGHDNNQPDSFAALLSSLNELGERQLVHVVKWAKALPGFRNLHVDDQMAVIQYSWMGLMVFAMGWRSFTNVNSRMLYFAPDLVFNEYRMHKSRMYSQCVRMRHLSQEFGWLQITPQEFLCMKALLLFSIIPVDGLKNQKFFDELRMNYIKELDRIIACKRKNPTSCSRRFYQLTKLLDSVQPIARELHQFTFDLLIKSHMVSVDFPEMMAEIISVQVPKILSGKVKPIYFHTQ
Sequence of Estrogen receptor (Homo sapiens) (P03372 whole entry, looked up): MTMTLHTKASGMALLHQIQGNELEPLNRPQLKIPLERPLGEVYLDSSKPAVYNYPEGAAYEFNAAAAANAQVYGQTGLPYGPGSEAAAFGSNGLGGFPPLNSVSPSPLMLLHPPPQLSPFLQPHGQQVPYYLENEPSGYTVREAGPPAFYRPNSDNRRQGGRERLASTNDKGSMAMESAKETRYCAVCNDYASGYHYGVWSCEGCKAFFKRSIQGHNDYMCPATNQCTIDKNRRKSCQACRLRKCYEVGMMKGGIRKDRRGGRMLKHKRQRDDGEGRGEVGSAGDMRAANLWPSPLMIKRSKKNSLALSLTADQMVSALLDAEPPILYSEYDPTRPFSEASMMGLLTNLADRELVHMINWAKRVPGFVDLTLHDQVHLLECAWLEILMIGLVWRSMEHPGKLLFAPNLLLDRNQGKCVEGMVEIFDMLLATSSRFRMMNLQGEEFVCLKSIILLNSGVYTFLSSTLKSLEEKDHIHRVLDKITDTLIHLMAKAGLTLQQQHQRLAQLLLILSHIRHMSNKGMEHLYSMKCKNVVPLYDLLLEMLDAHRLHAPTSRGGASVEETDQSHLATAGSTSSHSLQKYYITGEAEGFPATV

CCOP(=S)(OCC)O/N=C(\C#N)c1ccccc1
not listed: [15] | [16] | [17] | [18] | [19]
inactive: all other assays above

CCCCOCCOP(=O)(OCCOCCCC)OCCOCCCC
active: [13] 24.4 µM
not listed: [3] | [9] | [10] | [17] | [18] | [19]
inactive: all other assays above

CCC(C)(C)c1ccc(O)cc1
inactive and 43.6 µM (active): [1]
not listed: [4] | [10] | [17] | [18] | [19]
inactive: all other assays above

O=[N+]([O-])c1cccc2ccccc12
not listed: [3] | [4] | [10] | [18] | [19]
inactive: all other assays above

Nn1cnnc1
not listed: [3] | [18] | [19]
inactive: all other assays above

CCC(C)c1ccc(O)cc1 (centres undefined)
not listed: [3] | [4] | [14] | [15] | [16] | [18] | [19]
inactive: all other assays above

CN(C)C(=O)Nc1ccc(Cl)cc1
not listed: [3] | [10] | [15] | [16] | [17] | [18] | [19]
inactive: all other assays above

O=C(O)CC[N+](=O)[O-]
not listed: [3] | [4] | [10] | [11] | [14] | [15] | [16]
inactive: all other assays above

C#C[C@]1(O)CC[C@H]2[C@@H]3CCC4=CC(=O)CC[C@]4(C)[C@H]3CC[C@@]21C
not listed: [10] | [15] | [16] | [18] | [19]
inactive: all other assays above

Nc1cccnc1
not listed: [3] | [4] | [10] | [18] | [19]
inactive: all other assays above

O=C(NC(=O)c1c(F)cccc1F)Nc1ccc(Cl)cc1
not listed: [3] | [4] | [10] | [18] | [19]
inactive: all other assays above

CCN(CC)N=O
not listed: [3] | [10] | [11] | [15] | [16] | [18] | [19]
inactive: all other assays above

NNC(=S)NN
active: [9] 28.1 µM and 24.3 µM | [13] 30.6 µM
not listed: [3] | [6] | [10] | [11] | [18] | [19]
inactive: all other assays above
